The record followed here is PubChem BioAssay.

The source made the active and inactive calls. How the calls were made is not given here.

One may read the inhibition as the change of the read-out against control, counted positive when it falls.

The target of this experiment is Pantothenate synthetase (Mycobacterium tuberculosis (strain ATCC 25618 / H37Rv)) (UniProt P9WIL5). Put plainly: Recombinant Mtb pantothenate synthetase (PanC) inhibitors, coupled enzyme, confirmatory (AID 375).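 Further: 0% = full reaction with vehicle and 100% = no enzyme background.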 The following applies: coupled enzyme assay; at 10 µM, hits give high values.
Sequence of Pantothenate synthetase (Mycobacterium tuberculosis (strain ATCC 25618 / H37Rv)) (P9WIL5 whole entry, looked up): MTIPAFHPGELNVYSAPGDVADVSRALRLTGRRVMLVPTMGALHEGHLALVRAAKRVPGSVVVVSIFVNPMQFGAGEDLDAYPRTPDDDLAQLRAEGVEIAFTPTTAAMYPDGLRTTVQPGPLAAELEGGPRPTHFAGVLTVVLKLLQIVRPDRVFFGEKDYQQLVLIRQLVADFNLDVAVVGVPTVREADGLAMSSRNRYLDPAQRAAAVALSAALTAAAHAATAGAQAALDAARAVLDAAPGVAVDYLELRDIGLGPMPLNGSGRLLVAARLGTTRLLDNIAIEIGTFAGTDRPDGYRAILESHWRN
For `COc1ccccc1C(=O)Nc1ccccc1C(=O)N1CCCC1`, the inhibition was 1% (inactive).

In the case of `COc1cccc(CN(C(=O)c2cc3ccccc3oc2=O)C2CC2)c1`, the inhibition was 8% (inactive).

Consider `Cc1c(NC(=O)C2CCCCN2S(=O)(=O)c2ccc(Cl)cc2)c(=O)n(-c2ccccc2)n1C` (stereo not given), for which the inhibition is 0% (inactive).

In the case of `Cc1nnc(NC(=O)c2ccco2)s1`, the inhibition was 5% (inactive).

With `CCN1CCCC1CNC(=O)c1cc2c(=O)n(C)c3ccccc3c2n1C` (stereo not given), the inhibition was 0% (inactive).

On to `Cn1nc(CC(=O)Nc2ccc(N3CCN(C(=O)OC(C)(C)C)CC3)cc2)c2ccccc2c1=O`, for which the inhibition is 0% (inactive).

Take `CC1(C)CNC(=O)CC(C)(C)N1O`: the inhibition is 0% (inactive).

Consider `COc1ccc(Cn2c(-c3ccco3)nc3oc4ccccc4c(=O)c3c2=O)cc1`, for which the inhibition is 0% (inactive).

Take `CCOC(=O)C1CCCN(c2nc3ccccc3nc2C(C#N)C(=O)NCc2ccccc2)C1` (stereo not given): the inhibition was 0% (inactive).

Take `Cc1ccc(CNC(=O)C2CCN(S(=O)(=O)c3cccs3)CC2)o1`: the inhibition is 0% (inactive).

As for `COc1ccc(NC(=O)N(C2CCCCC2)C2CCN(C(C)C)CC2)c(OC)c1`, the inhibition is 0% (inactive).

On to `CCCCC(CC)C(=O)Nc1ccccc1C#N` (stereo not given), for which the inhibition is 0% (inactive).

In the case of `CCOC(=O)C1=C(C)N=C2SC(C)C(=O)N2C1c1cccc(F)c1` (stereo not given), the inhibition is 0% (inactive).

For the compound `COc1ccc(Cn2c(=O)[nH]c3cc(C(=O)NCCCN4CCCC4)ccc3c2=O)cc1`, the inhibition is 5% (inactive).

As for `NS(=O)(=O)c1ccc(NC(=O)CSc2nnc(Cc3cccs3)n2-c2ccccc2)cc1`, the inhibition is 1% (inactive).

As for `c1ccc(C(Cc2nc(-c3ccccn3)no2)c2ccccc2)cc1`, the inhibition was 0% (inactive).

Take `CCOC(=O)N1CCC(NC(=O)CCN2C(=O)COc3ccccc32)CC1`: the inhibition was 0% (inactive).

Regarding `CCOc1ccc2ccccc2c1C(=O)N1CCN(c2ccccc2)CC1`, the inhibition is 9% (inactive).

`COc1cc(=O)[nH]c(SCc2c(F)c(F)c(F)c(F)c2F)n1`: the inhibition was 2% (inactive).

Regarding `Cc1ccccc1NC(=O)C1Cc2ccccc2C(=O)O1` (stereo not given), the inhibition is 0% (inactive).

Turning to `CCOc1ccc(N(CC(=O)OC)S(=O)(=O)c2ccc(OC)c(OC)c2)cc1`, the inhibition is 0% (inactive).

In the case of `COc1ccc(-c2nnc(SC(C)C(=O)Nc3nccs3)n2-c2ccccc2)cc1OC` (stereo not given), the inhibition is 0% (inactive).

For the compound `O=c1c2ccccc2nc(-c2cccc(Cl)c2)n1O`, the inhibition was 4% (inactive).

As for `COc1ccccc1CN(Cc1nc2ccccc2c(=O)[nH]1)C(=O)Nc1ccccc1`, the inhibition is 0% (inactive).

Regarding `COc1ccc(NC(=O)CSC2=C(C#N)C(c3ccco3)C3=C(CCCC3=O)N2)c(OC)c1` (stereo not given), the inhibition was 16% (inactive).

As for `COC(=O)c1cc(OC)c(OC)cc1NC(=O)CCC1CCCC1`, the inhibition was 0% (inactive).

With `CSc1nnc(-c2cnccn2)n1C`, the inhibition was 0% (inactive).

`COc1ccc(-c2cc(C(=O)NCc3ccc(Cl)cc3)no2)cc1OC`: the inhibition is 0% (inactive).

As for `CCOc1ccc(-n2c(C)nc3c(cnn3-c3ccc(Cl)cc3)c2=O)cc1`, the inhibition is 4% (inactive).

For the compound `COc1ccc(NC(=O)Nc2cc(C)ccc2OC)cc1`, the inhibition is 0% (inactive).

Turning to `COc1cc2c(OC)cccc2cc1C(=O)O`, the inhibition is 0% (inactive).

`C/C(=C\c1ccco1)C1C(C#N)=C(N)OC2=C1C(=O)CC(C)(C)C2` (stereo not given): the inhibition was 12% (inactive).

As for `CS(=O)(=O)N(CC(=O)N1CCCCCC1)c1ccccc1`, the inhibition is 8% (inactive).

Take `Cn1c(=O)c2c(nc(CN3CCN(c4ccccc4F)CC3)n2CCN2CCOCC2)n(C)c1=O`: the inhibition is 0% (inactive).

Consider `CC(C)NC(=O)CSc1nc2ccccc2n1-c1ccccc1`, for which the inhibition was 1% (inactive).

On to `CC(C)(C)n1nnnc1CN1CCN(C2CCCC2)CC1`, for which the inhibition was 3% (inactive).

For the compound `CCOc1cc(/C=N/n2cnnc2)cc(Br)c1O`, the inhibition was 0% (inactive).

`CCn1c(SCC(=O)Nc2cccc(C)c2)nc2c(c1=O)SC(C)C2` (stereo not given): the inhibition is 1% (inactive).

For the compound `COc1ccc(-n2c(SCC(=O)c3c(N)n(C)c(=O)n(C)c3=O)nc3ccccc32)cc1`, the inhibition is 0% (inactive).

Consider `COC(=O)c1c(-c2cccs2)csc1NC(=O)CN1CCOCC1`, for which the inhibition is 0% (inactive).
